Results reported in PubChem BioAssay AID1508600 (Functional Genomics Laboratory (NCATS/FGL), 2020).
Screen size: about 53,000 sequences; about 3,700 (7%) were called active.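 The calls were made as follows: active = gene knockdowns whose robust z-score for IL-1 alpha signal is at least 2 or at most -2, so actives lie on both sides; inactive = the rest.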 Shown is part of a subset that was picked to be rich in actives.

Experiment: Components of the Cytosolic LPS Sensing Pathway: Gene Identification via Genome-wide siRNA Screen
Details: RAW264.7 macrophages, IL-1a HTRF, actives lie on both sides, screened at 100 nM (by protocol), cells primed 5 h with Pam3CSK4 first
Description: Non-canonical inflammasome activation by cytosolic LPS is a critical component of the host response to Gram-negative bacterial infection, however we lack a comprehensive understanding of the cellular processes that control this pathway. Here we describe a genome-wide siRNA screen to identify genes regulating the mouse macrophage IL-1 alpha response to cytosolic LPS.
RAW264.7 cells were maintained in complete DMEM media, comprising DMEM with 4.5 g/L glucose, 10% FBS (Gemini Bio-Products, West Sacramento, CA), 2 mM Glutamine (Lonza) and 20 mM HEPES (Lonza), hereafter complete DMEM.
The RNAi screen was conducted in 384-well format using the Ambion Silencer Mouse Genome siRNA Library (#4391425), which consists of three unique, nonoverlapping, nonpooled siRNAs for each of 17,000 gene targets. siRNA reagents ([…]) were stamped into 384-well white flat-bottom microplates (Corning, 3570) using a Velocity11 VPrep liquid handling system (Agilent) integrated into a BioCel robotic platform (Agilent) in columns 1-22, leaving columns 23-24 empty for negative (Ambion, Negative control #1) and positive (mouse Casp4) controls, respectively. The median value of each plate's negative control column was used to normalize sample wells, and the positive control was used to assess transfection efficiency and assay performance.
Lipofectamine RNAiMAX Transfection Reagent ([…]; Invitrogen) was added in […] serum-free, antibiotic-free media to plate wells using a Thermo Scientific Matrix WellMate and Microplate Stacker. Plates were incubated for 45 min at room temperature to allow for the sufficient formation of siRNA-lipid complexes. Cells were seeded at a density of 1x10^4 cells per well in 20 microL media containing 20% (vol/vol) FBS without antibiotics. The final concentration of siRNA in each well was 100 nM. Cells were cultured for 48h at 37 degrees C in 5% CO2 before addition of […] of TLR ligand Pam3CSK4 for 5 hours. The medium was then removed, replaced with […] growth media and cell were transfected with […] of LipidA and TransIT-TKO (Mirus) for 24 hour. At the end of the LipidA treatment, […] of supernatant was transferred to a 384 Greiner Bio-one non-binding low volume plate and […] of IL-1a HTRF reagent (Cisbio, 62MIL1APEH) was added and incubated at room temperature overnight. The plates were read on an EnVision plate reader (PerkinElmer). Cell viability was measured by adding 20ul Cell Titer Glo to the original plate and running a luminescence read on the EnVision. The quantified IL-1a signal for each siRNA gene-targeted well was divided by the median of the negative control wells and multiplied by 100 to achieve a negative control normalized value for each well/siRNA. This normalized value was then used to generate a robust z-score by first taking the log of each value and then by subtracting the median and dividing by the […].

Sequence	z-score
GGUGUUACAGAUGUACCGATT against Nfkbid	0.0859 (inactive)
GCUAGUUUAAGAGACUUUGTT against Nfatc2ip	0.234 (inactive)
GGCUCUGGUCCAAGAAAUGTT against C4b	-0.176 (inactive)
CCUUUAUUUCUGUGAAUCUTT against Olfr1467	0.631 (inactive)
UACUCGUAUUCUUAAUUGCTT against Acsl1	-0.272 (inactive)
CCAAUUCAAUUAGACUAGATT against 9430015G10Rik	0.89 (inactive)
CCCAUCAGACUUUGACCGUTT against Lbh	-1.45 (inactive)
CCCUCCGAAAAUUUUUCUGTT against Defb14	-0.363 (inactive)
GGCUAUGAAUAAACUUUUCTT against Olfr1016	0.429 (inactive)
GGGCUCCUUUUUUUUUUUUTT against Frat1	-2.55 (active)
GGCAACUAUAAGUACAUAGTT against Gsta3	3.87 (active)
GGUGUUUAAUUGCUCACUATT against Gramd4	1.13 (inactive)
GGAUUUCGGCUUUUUGAACTT against Bcas1	0.531 (inactive)
GCGAUUUAUUGCCAAGCCCTT against Cers5	0.596 (inactive)
GGGCAGAGGCAUUUCUGUATT against Psg23	1.76 (inactive)
GGCUAAAGGAAACUCACCUTT against Duoxa2	-3.33 (active)
GGUCAUCUCCAAACCCUCCTT against Rbpj	1.51 (inactive)
GGAGGCAUGAUAAGCUUCGTT against Pmm1	-0.425 (inactive)
GGAGCAUCAUUUUAACACUTT against Tubd1	0.925 (inactive)
CGGUCCUGAAUGAUCCUACTT against Gp2	0.969 (inactive)
CCGAACCUUCAGCUACACATT against Keap1	0.0133 (inactive)
CCGUCCCUAUGAAAUCAGCTT against Lrat	2.28 (active)

Sequence	z-score
GCUCAUACCUAUCUCAAGGTT against Tnfsf9	0.365 (inactive)
GGCCAUUGUUGAAAUGUACTT against Myh14	0.175 (inactive)
GGUGGCUUUAGGGAACAUUTT against Dctn3	0.369 (inactive)
GGCGAGUUCAGGAGUUUACTT against Fmnl1	2.55 (active)
GGCACUUCCUCCCUCAACATT against 4833420G17Rik	-0.57 (inactive)
GGUGAAGACAGAAUUUCCGTT against 1700128F08Rik	-1.01 (inactive)
GGUAUCAGAGCUGUGUUCUTT against Cpped1	-1.48 (inactive)
GGUAUUACAAGGUCAUAUCTT against Nol12	-0.357 (inactive)
GGAAAAUCGGUUAUCAUAATT against Pde7a	-0.684 (inactive)
GCUUAUUUCGCCUAUGUGGTT against Slc24a2	-1.11 (inactive)
GGUUUGUAGAGGCAUCAAGTT against Snph	-0.13 (inactive)
GCGACCUUAGACAUUUGCATT against Prkrip1	-0.652 (inactive)
CCACGACGUACAUCCAUAATT against Tmem181a	-1.02 (inactive)
GGACUGGAAAAUAUCAAACTT against Spata5	2.04 (active)
UCAACUCAAACUAUGUCGATT against Hoxb4	-0.172 (inactive)
CGGACUCUGUGUUCUUAGATT against Alg3	2.68 (active)
CCUUAUCUGGAGUGCGAGATT against Gpr158	0.452 (inactive)
CGUUUUGUACAGAUAUACUTT against Fam3b	-0.571 (inactive)
GCUACAACCUUGAGAAACUTT against Duoxa2	0.706 (inactive)
GGGAUUUGUUGUCUAAGAUTT against Mapk10	-0.54 (inactive)
CCAGACCUGUGGUAAUCUATT against D3Ertd751e	-0.875 (inactive)
GGAAUUCCACCUAAAAUUGTT against Ttn	1.32 (inactive)

Sequence	z-score
GGAUCCAGACUUAAGCUUATT against Zgpat	2.57 (active)
GGCAUAUGAUGAUAAGUAATT against P2ry14	0.691 (inactive)
GGCCGUGUUAAGGAAUCUGTT against Cidea	0.653 (inactive)
GGAUCUAAGGAAGUUUCUGTT against Gfpt2	0.594 (inactive)
GCUCCAGCUUGCACUCUUGTT against Trp53i13	1.36 (inactive)
GCAACUGCCUAGGCUUGAUTT against Slc30a7	4.79 (active)
GGAUCCAGAAGAGCAUCUCTT against Sap30	-0.33 (inactive)
GGGAUUUAGCACAAGAUACTT against Brinp3	0.606 (inactive)
GGAUUUAUUUCCGAUUCGATT against Nalcn	-0.0152 (inactive)
GGUGCUCCACAACACCUAUTT against 2510039O18Rik	2.05 (active)
GGCUAUGACAAUGCCUACATT against Maged2	0.00495 (inactive)
GCACGACUACUUCUCAAAUTT against Prpf6	0.376 (inactive)
GGUGGUAUUGUUGGCUUUATT against Olfr1297	0.293 (inactive)
GGUGUAUCUGUUCUGUUAATT against Impg1	-0.559 (inactive)
CCCAGUUCUGUCCUACUUATT against Efcab6	-2.79 (active)
GCUAAAAGGUAAGUACUUCTT against Lncpint	0.981 (inactive)
GGAAAUAGAGGAAAGAGAATT against Rbm17	-0.235 (inactive)
GGGUUUUGGAUGGCGAAUATT against Lgals7	-0.0835 (inactive)
CCCAUAGCUAAUGAACCAATT against Sntg2	-0.604 (inactive)
GGGAAUUUGGUAUCAAUUUTT against Epgn	1.7 (inactive)
GGUCACCACACGAUCUACATT against Slc4a4	3.14 (active)
CGCAUCAUAAUGAUUGUGATT against Matn2	-0.269 (inactive)

Sequence	z-score
GGAUGAUAUGGCAUACUUUTT against Fam221a	0.803 (inactive)
GGGAAAGAAUGGUGUGGAATT against Dlx4	-1.97 (inactive)
GGCUACUUCUGUACUAGGATT against Gclc	-1.05 (inactive)
CCACGUGAAGGAGAGAUGATT against Mob2	1.39 (inactive)
CGAGCACACUUUUGAAGAATT against Gm5089	1.33 (inactive)
GGAGUGAUGUCUUCACUGATT against Snx31	-1.12 (inactive)
GCAAUGAGUAUUCAUGCAATT against Sec61a2	-1.86 (inactive)
GGCAUCUUUGGAGACUGGUTT against Sycn	0.598 (inactive)
GGGAGGACAGUCAUUGGUUTT against Phldb1	-1.84 (inactive)
CCCUAAGUAUAGGAUCGGATT against Macroh2a1	-1.07 (inactive)
GGCUUUGAACAGGAAAGACTT against Ube2z	-0.417 (inactive)
GGCAGAAAGCAAAAUGUUUTT against Gata3	-4.28 (active)
GUGUUCAGGAAGCUGGCAGTT against Klra19	1.98 (inactive)
GGUUAAAAUGCCAUAACAATT against Ksr1	-1.26 (inactive)
GGAAUGGUUUUAUUUUUGGTT against Noa1	-0.0245 (inactive)
GGUUUGGUUGAAAUUGAACTT against Smc5	-1.16 (inactive)
GGGCUUUGUGCCCAACAUGTT against Rtcb	0.278 (inactive)
GGCAAUGUUUACAAGUUCCTT against Ralgps1	0.491 (inactive)
GGAUCAUCUCCUCUACUCUTT against Olfr394	-1.84 (inactive)
GGUUUAGGCAACUAAGUUGTT against Stat5a	0.426 (inactive)
CCUAGUUGAAAAUUGGGAATT against Fuca2	0.354 (inactive)
GCCCAGAAUGCUCACUAAATT against Sln	0.491 (inactive)

Sequence	z-score
GCGAAUUCGAAAGCUAUGATT against Arhgef10	-2.19 (active)
GGAGAAAGAAAGCAGUUUUTT against 2310067E19Rik	1.55 (inactive)
GGAAGACAUCAAGAUGUAATT against Rp1l1	-1.28 (inactive)
GCUAAAGCUAAGAUUGAAGTT against Poli	-0.0266 (inactive)
GGAAUAAGGCGAGUUGGAATT against Serbp1	0.493 (inactive)
GAGACACUUGUGCUGUAGGTT against F730035P03Rik	0.108 (inactive)
GCUGGAUUUGGACUCUUAGTT against Vmn1r16	1.1 (inactive)
GGACUGGUCAGAGAUGGAUTT against Pced1a	5.33 (active)
GCACUAGCAGACUAGGUGATT against Zbtb26	-2.07 (active)
CCAUAAAAACCAGAGAAAUTT against Plekhf2	-0.778 (inactive)
GGACAAGAGGUACACAAACTT against Eif3d	2.83 (active)
GGUGGAUAAAGCUUAAAUATT against V1rg10	-0.258 (inactive)
ACAGGAGUCCAUAGCCGUCTT against Aspscr1	-1.47 (inactive)
CCCAUGUAAGGAUGUGUCGTT against Frmd5	0.761 (inactive)
GCACAAGUCUAAACAGCUGTT against Fermt1	0.494 (inactive)
GGUAUCCAGAUGAAAGAUGTT against Nlrp10	-1.13 (inactive)
GGUGGGAAGAGGAAUACACTT against Iffo1	4.73 (active)
GGAGGAGUCCCAUAACUCATT against Cby2	1.05 (inactive)
GGCAGUGGAGUUAACAACATT against Dsg1b	-0.12 (inactive)
